High-throughput results from PubChem.
B2AR arrestin = recruits beta-arrestin to the human beta2-adrenergic receptor. P07550. beta-arrestin recruitment to beta2AR, cell-based reporter. Potency, µM (series often up to 46.1 µM), usual class: activators. hit rate 0.02% among 330,000; note: nearly all actives have a fitted effect of over 65% in size
D3 antag = blocks the human D3 dopamine receptor; AID 652054; hit rate 2.5% among 360,000; D3R cells, DiscoveRx beta-arrestin luminescence, antagonist mode; hits give low values; max response, negative = inhibition, %; P35462; in the data active = max response below about -50%; inconclusive = no clear call, values can overlap the other calls
Target sequence (P35462 whole entry, looked up): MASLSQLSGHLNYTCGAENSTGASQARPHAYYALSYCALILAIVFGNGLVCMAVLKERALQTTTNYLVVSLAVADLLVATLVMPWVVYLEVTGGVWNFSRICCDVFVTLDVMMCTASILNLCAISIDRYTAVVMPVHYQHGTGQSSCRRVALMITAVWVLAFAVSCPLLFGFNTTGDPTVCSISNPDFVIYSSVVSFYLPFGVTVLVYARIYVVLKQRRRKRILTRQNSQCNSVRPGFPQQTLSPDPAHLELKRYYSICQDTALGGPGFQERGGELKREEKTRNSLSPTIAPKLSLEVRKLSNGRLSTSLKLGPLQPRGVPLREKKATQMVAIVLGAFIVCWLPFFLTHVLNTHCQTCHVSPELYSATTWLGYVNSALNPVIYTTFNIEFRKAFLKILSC
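Cells expressing the human receptor were seeded at 1500 cells/well, incubated overnight at 37 degrees C in 5% CO2, then exposed to library compounds with dopamine controls for 90 minutes at 37 degrees C before luminescent detection.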
IDH1 R132H inh = blocks human mutant IDH1 R132H enzyme; IDH1-R132H enzyme, NADPH consumption, diaphorase/resazurin fluorescence; Potency, µM (titrated, usually from 76.6 µM), hits mostly inhibitors; hit rate 0.093% among 390,000; note: nearly all actives have a fitted effect of over 65% in size
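IDH1-R132H (0.5 ug/mL dispensed) in pH 7.5 Tris buffer was preincubated 30 min with compound, then given a substrate mix of 0.016 mM NADPH and 2 mM alpha-KG for 80 min at room temperature; remaining NADPH was read by diaphorase/resazurin fluorescence.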
D3 ag = activates the human D3 dopamine receptor; P35462; hit rate 0.58% among 410,000; max activation, %; D3R DiscoveRx beta-arrestin cells, luminescence, 90 min; AID 652048; in the data active = max activation above about 30%
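Cells at 1500/well, incubated overnight, then treated with pinned compounds (dopamine as control) for 90 min at 37 degrees C. DiscoveRx reagent added for 30 - 60 minutes at room temperature; luminescence read.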
a7 integrin act = integrin-mediated muscular dystrophy alleviation activation; alpha7betagal myoblasts, beta-gal FDG fluorescence, 48 h; Potency, µM (series often up to 38.3 µM), actives largely listed as activators; hit rate 0.064% among 350,000; AID 624291; note: nearly all actives have a fitted effect of over 60% in size
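alpha7betagal+/- myoblasts (passage 13, 250/well) treated 48 h at 37C with compounds at 1:260 dilution of DMSO stock. Lysed, then beta-galactosidase activity read as FDG fluorescence (ex 480/em 540) after 30 min, with pre-read for autofluorescence.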
Of the large screens only hits and unclear results are named; the others gave an inactive call. Most compounds without a hit are left out; they make up all but 2.9% or so of the library. Unless noted, calls come from the whole dose curve; as a rule, active = well fitted curve in the direction sought with a large enough effect; inconclusive = small, poorly fitted or top-dose-only effect, or another doubt; inactive = no such curve, though single readings can be large; an effect the other way counts as inactive or inconclusive.

CCC(C)NCCOc1ccc(Br)cc1 (configuration not stated)	D3 antag -68
CCOc1ccccc1NC(=O)[C@@H](NC(=O)c1ccccc1F)C(C)C	none
Cc1ccc(C(c2sc3nc(-c4ccco4)nn3c2O)N2CCN(Cc3ccccc3)CC2)cc1 (configuration not stated)	none (no result: B2AR arrestin, D3 antag, a7 integrin act)
CC(C)(C)c1ccc(CN2CCN(C(c3ccccc3)c3ccc(Cl)cc3)CC2)cc1 (configuration not stated)	none (no result: B2AR arrestin, D3 antag, IDH1 R132H inh, a7 integrin act)
NC(=O)N/N=C/c1ccccc1OC(=O)c1cc2ccccc2oc1=O	D3 antag -57
Cc1ccc(C(=O)Nc2ccccc2C(=O)O)cc1S(=O)(=O)NCc1ccccc1	none
CCCCC(=O)NNC(=S)NC(=O)CCC	D3 antag -58.1
O=Cc1ccc(O)c2ncccc12	B2AR arrestin 6.31µM, D3 antag -83.4
O=C(CSc1nc2ccccc2nc1Cc1ccc(Cl)cc1)N1CCN(c2ccccc2F)CC1	D3 ag 37 (no result: B2AR arrestin, D3 antag, a7 integrin act)
CCOc1ccc(/C=C/c2nc(C#N)c(NCc3ccc(OC)cc3)o2)cc1	none (no result: B2AR arrestin, D3 antag, a7 integrin act)
CCC(C)NC(=O)c1cc(Sc2cccc(Cl)c2)nc2ccccc12 (configuration not stated)	none (no result: B2AR arrestin, D3 antag, a7 integrin act)
Clc1cccc(CNCCCSc2ncccn2)c1	D3 antag -52.0
O=C(COc1cc2oc(=O)c3c(c2cc1Cl)CCCC3)NCC1CCC(C(=O)O)CC1 (configuration not stated)	a7 integrin act 7.08µM
CCN1CCN(C(=O)C2CCN(Cc3nc(-c4cccc(Cl)c4)oc3C)CC2)CC1	D3 antag -74
O=C(CC(CC(=O)c1ccc(Br)cc1)c1cccnc1)c1ccc(Br)cc1	none
Cc1ccccc1CSc1nc2c(sc3ccccc32)c(=O)n1CCCC(=O)NCCCOC(C)C	none (no result: B2AR arrestin, D3 antag, a7 integrin act)
CCCOc1ccc(-c2nnn(CC(=O)N3CCC(C)CC3)n2)cc1	none
CCc1nnc2n1N(C(C)=O)C(c1ccc(C(C)(C)C)cc1)=C(C(C)=O)S2	IDH1 R132H inh inconclusive (no result: B2AR arrestin, D3 antag, a7 integrin act)
Cc1ccc(-c2cnc(N)n2C)cc1C	D3 antag -101.2
CC1(C(=O)NS(=O)(=O)c2ccc(Cl)cc2)CCN1C(=O)CCc1ccc(Cl)cc1Cl (configuration not stated)	D3 antag -52 (no result: B2AR arrestin, IDH1 R132H inh, a7 integrin act)
CC(=O)Oc1cc2c(cc1OC(C)=O)C(=O)CCCC2	D3 ag 66.1 (no result: B2AR arrestin)
CCN(CC)P(=O)(Nc1ccc(C)cc1Br)c1ccc(N(C)C)cc1NC(=O)c1ccco1 (configuration not stated)	D3 antag -60
COc1cccc(-c2nn(C)c3sc(C(=O)NCCc4ccc(Cl)cc4)cc23)c1	none (no result: B2AR arrestin, D3 antag, a7 integrin act)
O=C(Cn1nnc(-c2ccccc2)n1)N/N=C/c1cc([N+](=O)[O-])ccc1O	D3 antag -76
Cc1cc(=O)n2[nH]c(-c3ccco3)nc2n1	none
O=C(Cn1cc(SCc2cccc(F)c2)c2ccccc21)N1CCCC1	none (no result: B2AR arrestin, D3 antag, a7 integrin act)
COC(=O)c1ccc(C)c(NS(=O)(=O)c2ccc(OC)c(OC)c2)c1	D3 antag -70.0
CCn1c(-c2ccco2)n[nH]c1=S	none
Cn1c(-c2ccc(F)cc2)cnc1NCc1cccc(F)c1	D3 antag inconclusive
CCCC(c1nnnn1Cc1cccs1)N1CCN(C2CCCC2)CC1 (configuration not stated)	none
CCn1cc(C(=O)NCCc2ccc(Cl)cc2)c(=O)c2cc(S(=O)(=O)N3CCC(C)CC3)ccc21	none (no result: B2AR arrestin, D3 antag, a7 integrin act)
CCS(=O)(=O)c1nc(S(=O)(=O)c2ccc(C)cc2)c(N2CCN(CCO)CC2)s1	none
O=C(CCN1C(=O)c2ccccc2Sc2ncccc21)Nc1ccc(F)cc1F	none (no result: B2AR arrestin, D3 antag, a7 integrin act)
OCCC1CN(Cc2ccc(Oc3ncccn3)cc2)CCN1Cc1ccc(F)c(F)c1 (configuration not stated)	D3 antag -72.3
CCOC(=O)/C(=C/C1=CC(=C/N(C)C)/C(=O)O1)C(C)=O	D3 ag 30
CCOc1ccc(CCNC(=O)c2cnc3sc(N4CCC(C)CC4)nn3c2=O)cc1	none (no result: B2AR arrestin, D3 antag, a7 integrin act)
O=C(NCc1ccccc1)C(c1ccc(F)cc1)N1CCN(CCN2CCOCC2)CC1 (configuration not stated)	none (no result: B2AR arrestin, IDH1 R132H inh, a7 integrin act)
COc1cc(/C=C2\SC(c3ccc(C)cc3)=NC2=O)cc(OC)c1OC	none
COc1ccc2oc(-c3ccco3)cc(=O)c2c1	none
CCOc1ccc(CN2C(=O)c3ccccc3Sc3ccc(C(=O)N4CCN(C)CC4)cc32)cc1	none (no result: B2AR arrestin, D3 antag, a7 integrin act)
COc1ccc(Cl)cc1NC(=O)Cn1c(=O)n(Cc2ccc(F)cc2)c(=O)c2cccnc21	none (no result: B2AR arrestin, D3 antag, a7 integrin act)
O=C(NCc1ccc(F)cc1)C1C2C=CC3(CN(Cc4cccnc4)C(=O)C13)O2 (configuration not stated)	D3 ag 31
COC(=O)C1=C(C)N(Cc2ccccc2)C(=NCc2ccccc2)N[C@H]1c1cccc(C(F)(F)F)c1	IDH1 R132H inh inconclusive, D3 ag 33
Cc1ccc(-n2c(SCC(=O)Nc3c(C)cccc3C)nc(O)c(C)c2=O)cc1	none (no result: B2AR arrestin, D3 antag, a7 integrin act)
O=C(N/N=C/c1cc([N+](=O)[O-])ccc1O)C1CCCCC1	D3 antag -88
COc1ccc(/C=C2\SC(=Nc3ccccc3)NC2=O)cc1	none (no result: D3 antag, IDH1 R132H inh, D3 ag, a7 integrin act)
CCn1c(O)c(N=NC(=O)CNC(=O)c2ccco2)c2ccccc21	none
CC(C)c1ccc(-n2cnn(-c3ncccc3[N+](=O)[O-])c2=O)cc1	D3 antag -83
C[C@H](NC(=O)c1nc[nH]c1C(=O)N[C@H](C)c1ccccc1)C(=O)OC(C)(C)C	none
CC(=O)N1[C@H](C)C=C[C@]1(Cc1ccccc1)C(=O)O	D3 ag 30.6
O=C(CCNS(=O)(=O)c1ccc(Br)s1)NC1CCCC1	D3 antag -103
O=C(NC(NNc1ccc([N+](=O)[O-])cc1)(C(F)(F)F)C(F)(F)F)c1ccc(Cl)cc1	D3 antag -74
CCCCOc1ccccc1C(=O)Nc1nonc1-c1ccccc1	D3 ag 34.8 (no result: B2AR arrestin, D3 antag, a7 integrin act)
Cn1c(N)c(C(=O)COC(=O)c2cc(C3CC3)nc3ccccc23)c(=O)n(C)c1=O	D3 ag 36.3
CCc1ccccc1NC(=O)NC1CC2CCC(C1)N2Cc1cccs1 (configuration not stated)	D3 antag -54
Cc1oc(-c2cccc(Cl)c2)nc1Cn1c(SCc2ccc(F)cc2)nc2cccnc21	none (no result: B2AR arrestin, D3 antag, a7 integrin act)
COc1ccccc1NC(=O)c1nnn(Cc2ccccc2)c1NC(=O)C(F)(F)F	none
Clc1cccc(OCCCN2CCCC2)c1Cl	D3 antag -99
